# Source: PubChem BioAssay (NCI)
# About 83,000 compounds went through this panel and 20% of them were active in at least one assay; those are over-represented in the sample as a whole.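 48-hour exposure, single concentration, 96-well plates; percent growth endpoint where 0 means no net growth. Active: below 10.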 A number with no mark means an inactive call. Active and inactive are the calls of the source.
# Columns and labels:
# Test in all cases: NCI-60 one-dose screen, 48 h (100 = growth as untreated, 0 = no growth, -100 = all killed)
# Details in all cases: 10 µM unless noted
# [1] = system: SK-MEL-2 melanoma
# [2] = system: EKVX NSCLC
# [3] = system: SN12C renal
# [4] = system: UO-31 renal
# [5] = system: TK-10 renal
# [6] = system: ACHN renal
# [7] = system: CAKI-1 renal
# [8] = system: A498 renal
# [9] = system: CCRF-CEM leukemia
# [10] = system: MOLT-4 leukemia
# [11] = system: SR leukemia
# [12] = system: RPMI-8226 leukemia
# [13] = system: OVCAR-8 ovarian
# [14] = system: OVCAR-5 ovarian
# [15] = system: OVCAR-4 ovarian
# [16] = system: SK-OV-3 ovarian
# [17] = system: IGROV1 ovarian
# [18] = system: OVCAR-3 ovarian
# [19] = system: HS 578T breast
# [20] = system: NCI/ADR-RES ovarian
Structure (SMILES),growth [1],growth [2],growth [3],growth [4],growth [5],growth [6],growth [7],growth [8],growth [9],growth [10],growth [11],growth [12],growth [13],growth [14],growth [15],growth [16],growth [17],growth [18],growth [19],growth [20]
O=C(CCn1cc[n+](CC(=O)c2ccc(-c3ccccc3)cc2)c1)Nc1cccc2cccnc12,90.1%,81.9%,77.4%,88.1%,117%,104%,104%,98.8%,78.4%,84.3%,79.8%,34%,82.4%,91.7%,24.6%,74.6%,36.4%,51.9%,71.3%,99.7%
CCn1c(SCC(=O)Nc2cccc(C(=O)/C=C/c3ccccc3Cl)c2)nc2ccccc2c1=O,110%,85.8%,88.4%,68%,125%,97%,84.6%,94%,77.8%,93.2%,52.2%,6.75% (active),98.9%,97.7%,86%,106%,65.7%,69.1%,92.2%,93.4%
CC1(C)[C@@H](O)CC[C@]2(C)[C@H]3CC[C@@H]4[C@H]5[C@H](C(=O)/C=C\c6ccccn6)CC[C@]5(O)CC[C@@]4(C)[C@]3(C)CC[C@@H]12,77.8%,42.5%,50.5%,50.8%,77.5%,32.6%,33.9%,22%,-0.82% (active),-8.46% (active),-17.6% (active),-19.2% (active),39.5%,48.4%,32.9%,89.8%,34.5%,25.4%,39.2%,26.4%
Nc1cc(F)ccc1NC(=O)c1ccc(NC(=O)C/C=C/c2cccnc2)cc1,41.3%,73%,29.5%,52.6%,52.9%,55.9%,66.4%,43.2%,24.6%,40.7%,29.3%,6.2% (active),29.9%,37.2%,48%,54.5%,27.9%,45.1%,49%,51%
CNC(=O)c1cc(-c2ccc(NS(=O)(=O)c3ccc(C)cc3)cc2)nc2cccnc12,102%,95.9%,103%,81.5%,118%,104%,94.4%,106%,109%,100%,113%,110%,99.5%,117%,99.5%,107%,97.4%,111%,104%,100%
Nc1ccccc1NC(=O)c1ccc(NC(=O)C/C=C/c2cccnc2)cc1,15.5%,61.3%,29.1%,17.6%,28.9%,47.1%,45.1%,-16.4% (active),22.5%,31.1%,30.7%,6.76% (active),26.3%,29.7%,39.8%,44.5%,23.3%,33.2%,30.3%,50.8%
CCN(CC)c1ccc2c(c1)Oc1nc(N)c(C#N)c(N)c1C2Sc1ccc(C)cc1 (stereo not drawn),-83.2% (active),-97.2% (active),-69.7% (active),-99.7% (active),-90.6% (active),-98.8% (active),-97.9% (active),-85.2% (active),-19.7% (active),-14.2% (active),-22% (active),-22.9% (active),-57.9% (active),-88.6% (active),-96.7% (active),-89.3% (active),-87.4% (active),-54% (active),-18.8% (active),-17.9% (active)
O=S(=O)(NCCNc1nccc(-n2cnc3ccccc32)n1)c1ccc(Br)cc1,108%,83.4%,91.5%,79.8%,103%,93.6%,81.5%,76.3%,101%,95.9%,75.1%,79.7%,95.6%,94%,82.2%,99.9%,90.7%,103%,85.7%,97.6%
CNc1ncc2cc(-c3ccc(-c4ncccc4F)cc3Cl)c(=O)n(CC3OCC(N)CO3)c2n1 (stereo not drawn),93.5%,57.6%,59.8%,-12.3% (active),13.1%,40.9%,0.298% (active),6.43% (active),78.1%,57.8%,32.2%,96.1%,65.6%,44.1%,117%,75.8%,-2.32% (active),90.7%,34.6%,79.4%
O=C(CN1CCN(c2cc(=O)n(-c3ccccc3)c3ccccc23)CC1)Nc1cccc(C(F)(F)F)c1,92%,42.9%,75.9%,33%,74.4%,58.5%,56.9%,52.9%,53.4%,34.8%,67.3%,47%,70.6%,91.8%,19.9%,77.3%,60.7%,69.8%,76.3%,64.7%
NS(=O)(=O)c1ccc(Nc2nc(N/N=C/CCc3ccccc3)nc(Nc3ccccc3)n2)cc1,105%,97.8%,105%,84%,105%,101%,96.9%,86.4%,93.6%,101%,91.5%,101%,104%,103%,104%,104%,106%,117%,96.8%,113%
C=CCn1c(SCC(=O)Nc2ccc(C(=O)/C=C/c3ccc(C)cc3)cc2)nnc1-c1c[nH]c2ccccc12,97.3%,61.9%,83.6%,54.2%,114%,83.4%,85.4%,95.1%,83.1%,60.7%,71.7%,34.9%,90.9%,99.6%,81.3%,105%,78.4%,99.4%,96.9%,98.4%
C=C1CC[C@@H]2[C@]3(C)COC(c4ccccc4)O[C@@H]3CC[C@@]2(C)[C@@H]1C/C=C1/C(=O)OC[C@H]1O (stereo partly drawn),93.3%,100%,79.9%,75.7%,109%,100%,83.7%,109%,9.03% (active),84%,36.9%,28.2%,56.6%,105%,83.4%,119%,89.3%,63.8%,101%,57%
Cc1nn(-c2ccccc2)c2ncnc(N/N=C/c3ccccc3)c12,104%,89.6%,81%,75.3%,113%,85.8%,102%,74.1%,88.3%,87.1%,98.1%,105%,96.7%,97.5%,80.4%,102%,81.9%,83.5%,103%,93%
CC(C)(C)n1cc(-c2ccnc(NCCCNS(=O)(=O)c3cccc(F)c3)n2)c(-c2ccc(Cl)c(O)c2)n1,98.4%,80.5%,90.9%,101%,152%,97%,95.8%,91.4%,71.4%,77.4%,94.1%,76%,118%,109%,101%,105%,103%,109%,101%,101%
Cn1cc(-c2nc(N)nnc2-c2c[nH]c3ccc(Br)cc23)c2cc(Br)ccc21,26.8%,65.1%,44.7%,54.1%,98%,52%,40.3%,18.3%,11.8%,17.7%,20.4%,31.1%,57.8%,79.9%,110%,72.4%,43.7%,26.8%,76.7%,46.5%

Structure (SMILES),growth [1],growth [2],growth [3],growth [4],growth [5],growth [6],growth [7],growth [8],growth [9],growth [10],growth [11],growth [12],growth [13],growth [14],growth [15],growth [16],growth [17],growth [18],growth [19],growth [20]
Cc1ccc(C2=NN(C)C(=O)C3(CCCC3)C2)cc1,110%,102%,101%,95.5%,97.3%,110%,100%,89.4%,111%,102%,113%,111%,102%,102%,106%,110%,110%,110%,109%,102%
N/C(=N\C(N)=N\c1nc2ccccc2s1)c1ccncc1Cl,35.3%,52.7%,35.8%,34.6%,129%,37.7%,37.5%,65.3%,10.7%,23.9%,39.4%,11.6%,49%,61.1%,104%,41.8%,34.2%,19.8%,35.7%,25.2%
ClC(Cl)c1nc(-c2ccco2)n2nc(-c3ccccc3)cc2n1,89.6%,4.01% (active),66.5%,35.3%,20.3%,-23.9% (active),-19.1% (active),-7.32% (active),89.8%,66.6%,87.3%,-25.5% (active),31.7%,2.76% (active),36.6%,51%,76.9%,-29.9% (active),-2.15% (active),4.02% (active)
O=C(Nc1nonc1-c1ccccc1)c1ccc(C(F)(F)F)cc1,65.3%,84.6%,71.7%,91.4%,146%,82.1%,85.5%,95.6%,50.8%,69.1%,85.6%,74.2%,86.6%,100%,91.2%,112%,96.4%,,101%,85.2%
CN(C)CCCOc1ccc2c(c1)CN(C(=O)c1cc(C(=O)N3Cc4cccc(F)c4C3)ccc1O)C2,117%,103%,99.4%,95.3%,122%,106%,95.8%,97.1%,98.1%,97.5%,96.8%,98.9%,101%,108%,99%,112%,113%,,92.9%,107%
CC(=O)c1cc(C(=O)N2c3ccccc3Sc3ccccc32)n2ccc3ccccc3c12,-77.5% (active),61.3%,67.6%,42.8%,98.4%,42.5%,39.8%,12.9%,28%,49.1%,16.6%,50.3%,32.7%,69.7%,73.6%,48.7%,49.9%,,16%,13.4%
CC[C@@H](CO)Nc1ccc2ncc(C#Cc3cncc(C(=O)Nc4ccc(CN5CCN(C)CC5)c(C(F)(F)F)c4)c3)n2n1,-93.2% (active),-9.99% (active),-55.4% (active),-85.9% (active),-53.5% (active),-91.4% (active),-82.8% (active),-98.8% (active),7.24% (active),3.44% (active),-24.4% (active),-34.5% (active),-57.6% (active),-14% (active),-44.1% (active),-40% (active),-25.4% (active),,-41.5% (active),55.1%
CCCCCc1ccc(S(=O)(=O)Nc2cccc(-c3csc(NCCN4CCN(C)CC4)n3)c2)cc1,102%,84.2%,90.6%,73.4%,120%,89.9%,83.1%,85.4%,16.2%,11.7%,-6.54% (active),-21.4% (active),94.2%,94.1%,84.5%,92.4%,79.9%,68.1%,87%,85.7%
COc1ccc(NCc2cn(-c3ccc(C(=O)O)cc3)nc2-c2cc(C(F)(F)F)cc(C(F)(F)F)c2)cc1,101%,90.3%,95.4%,93.1%,110%,102%,81.5%,72.1%,95.9%,86.4%,112%,67.2%,109%,104%,100%,99.6%,108%,101%,81.5%,96.8%
COC(=O)c1[nH]nc2c1C1(C(=O)N(C)c3ccccc31)C(C#N)=C(N)O2 (stereo not drawn),105%,99.3%,97.9%,79.7%,102%,97.9%,91.1%,90.2%,109%,112%,113%,104%,102%,103%,97.7%,98.3%,105%,,99.7%,99.7%
CCNC(=O)N1CCc2cc(OC)c(OCCc3ccc(OC)nc3)cc2C1c1ccc(C)cc1C (stereo not drawn),1.68% (active),39.3%,30.5%,28.5%,44.8%,25%,18.1%,-12.2% (active),27%,22.6%,7.67% (active),9.18% (active),15.5%,31.4%,52.5%,54%,17.2%,,-2.81% (active),7.35% (active)
CCNC(=O)N1CCc2cc(OC)c(OCCc3ccc(OC)cc3)cc2C1c1ccc(Cl)cc1C (stereo not drawn),14.7%,37%,18.6%,28.2%,54.2%,23.1%,23.3%,-12.8% (active),38.2%,23.6%,6.29% (active),20%,27.3%,32.9%,51.7%,54.9%,23.4%,,1.75% (active),13.5%
O=C(c1ccc(Cl)cc1)C1[C@H](c2ccc(Cl)cc2)[C@@H](c2ccccc2)NC12C(=O)Nc1ccccc12 (stereo partly drawn),72.5%,58.6%,16.6%,43.8%,78.8%,34.5%,37%,74.3%,53.9%,21.1%,3.54% (active),40.1%,64%,71%,59.7%,102%,44.9%,47.7%,67.1%,52.2%
Cn1ccnc1C(=O)/C=C/c1ccc(NC(=O)c2c(F)c(F)c(F)c(F)c2F)cc1,112%,99.7%,101%,79.7%,133%,101%,107%,113%,86%,85.2%,70.2%,80.6%,102%,111%,106%,129%,98.9%,107%,112%,108%
NC(=O)c1cccc(C#CCNC[C@H]2C[C@@H](n3ccc4c(Cl)ncnc43)[C@H](O)[C@@H]2O)c1,104%,106%,99.5%,92.4%,97.3%,106%,94.4%,94.7%,102%,114%,112%,110%,101%,98.4%,111%,105%,101%,113%,101%,106%
